In test [1] the target is Thyrotropin receptor (Homo sapiens) (UniProt P16473). As to the kind of experiment: qHTS assay to identify small molecule agonists of the thyroid stimulating hormone receptor (TSHR) signaling pathway (AID 1224843; calls by dose curve; also: nearly all actives have a fitted effect of over 45% in size). A digest of the protocol: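 TSHR-HEK293 cells in agonist mode, 30 min room-temperature step, then cAMP measured by competitive HTRF (cAMP-d2 with anti-cAMP cryptate) after 1 h at room temperature. Tested at 15 concentrations in triplicate.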
Sequence of Thyrotropin receptor (Homo sapiens) (P16473 whole entry, looked up): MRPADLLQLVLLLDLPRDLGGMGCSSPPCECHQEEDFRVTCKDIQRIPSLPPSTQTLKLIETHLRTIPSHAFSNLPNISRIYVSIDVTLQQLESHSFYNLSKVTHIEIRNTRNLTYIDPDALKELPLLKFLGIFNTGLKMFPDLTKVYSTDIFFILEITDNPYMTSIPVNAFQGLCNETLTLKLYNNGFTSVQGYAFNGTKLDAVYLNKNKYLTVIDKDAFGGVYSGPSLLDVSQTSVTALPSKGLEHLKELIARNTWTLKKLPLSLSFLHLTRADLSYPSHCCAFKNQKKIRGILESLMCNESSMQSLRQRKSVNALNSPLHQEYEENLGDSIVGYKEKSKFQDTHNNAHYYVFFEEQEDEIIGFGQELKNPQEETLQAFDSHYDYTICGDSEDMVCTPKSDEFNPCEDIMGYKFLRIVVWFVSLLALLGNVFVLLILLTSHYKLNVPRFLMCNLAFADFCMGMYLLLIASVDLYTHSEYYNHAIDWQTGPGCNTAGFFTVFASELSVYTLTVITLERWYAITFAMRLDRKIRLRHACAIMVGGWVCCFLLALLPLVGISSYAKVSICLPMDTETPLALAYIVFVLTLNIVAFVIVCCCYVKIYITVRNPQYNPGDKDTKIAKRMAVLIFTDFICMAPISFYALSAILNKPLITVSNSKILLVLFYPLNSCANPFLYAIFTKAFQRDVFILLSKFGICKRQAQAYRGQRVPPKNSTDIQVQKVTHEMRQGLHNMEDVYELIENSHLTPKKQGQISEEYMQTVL
(In general: Quantitative high-throughput screening tests each substance at several concentrations.)

A short description of test [2]: qHTS assay to identify small molecule agonists of H2AX (AID 1224845; active = well fitted activation curve with a large enough effect in the signal ratio in the repeat runs, not every such curve was filed as active; the % refers to the signal ratio). A digest of the protocol: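 Wild-type CHO-K1 cells, plated overnight, exposed 3hr at 37C to 15 concentrations (0.76% DMSO final). Lysed, then HTRF anti-pH2AX (S139) cryptate and anti-H2AX-d2 antibodies, 24 hr room temperature; 665/620 nm emission read.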
Test [3] can be described thus: qHTS assay to identify small molecule agonists of the hypoxia (HIF-1) signaling pathway (AID 1224846; active = well fitted activation curve with a large enough effect in the signal ratio in the repeat runs, not every such curve was filed as active; the % refers to the signal ratio). A digest of the protocol:
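Measured by blue/green FRET after loading CCF4-AM: beta-lactamase expressed from a hypoxia response element in ME-180 cells. Test agents were delivered in DMSO and left 17 hrs; cells had been plated 5 hrs earlier in low-serum (0.5% dialyzed FBS) medium.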

The nature of test [4]: qHTS assay to identify small molecule agonists of H2AX - cell viability counter screen (AID 1224847; calls by dose curve; also: top concentration of the series differs between compounds; nearly all actives have a fitted effect of over 30% in size). A digest of the protocol: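 After overnight plating of 1000 CHO-K1 cells per well, a 15-concentration compound series was applied for 3 hr at 37C. Luminescence from CellTiter-Glo, read following 30 min at room temperature, reflected cell viability.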
Test [5] in a line: qHTS assay to identify small molecule antagonists of the estrogen related receptor (ERR) signaling pathway from Tox21 library (AID 1224848). Also: nearly all actives have a fitted effect of over 50% in size. Also: potency is read from the fitted curve at half-maximal effect. A digest of the protocol: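 ERR reporter cell line (from NTP) seeded 2,000 cells/well, rested 6 h at 37 C/5% CO2, then pin-dosed with compounds in DMSO. After 18 h at 37 C, ONE-Glo added; luminescence read after 30 min at room temperature.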

The nature of test [6]: qHTS assay to identify small molecule agonists of the estrogen related receptor (ERR) signaling pathway from Tox21 library (AID 1224849; calls by dose curve; also: potency is read from the fitted curve at half-maximal effect; as to all read-outs here: nearly all actives have a fitted effect of over 15% in size). Conditions: ERR reporter cell line, ONE-Glo luciferase, 18 h; for activity change, positive = activation: at 92.4 µM (top of the series). A digest of the protocol: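 We plated ERR reporter cells, waited 6 h, added compounds in DMSO by pin tool and incubated them 18 h at 37 C. ONE-Glo was then added and luminescence read after 30 min.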

Test [7] can be described thus: qHTS RealTime-Glo MT Cell Viability Assay in HepG2 cells - 24 hour (AID 1224867). Also: nearly all actives have a fitted effect of over 50% in size. A digest of the protocol:
(§1)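 Cells + NanoLuc/prosubstrate dispensed (600 cells/well) → 5 h at 37 C/5% CO2 → compounds in DMSO transferred → 40 h incubation at 37 C, luminescence read at 0, 8, 16, 24, 32, 40 h.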

Test [8] is described as follows: A CellTox Green Cytotoxicity Assay to monitor cytotoxicity in HEK293 cells - 0 hour (AID 1224869). Also: nearly all actives have a fitted effect of over 50% in size. Also: potency is read from the fitted curve at half-maximal effect. A digest of the protocol:
(§2)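 Each value comes from one timepoint of a single continuous run in which HEK293 cells with CellTox Green were exposed to compound for up to 40 h at 37 C, dye fluorescence rising with cell death.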

The nature of test [9]: qHTS RealTime-Glo MT Cell Viability Assay in HepG2 cells - 40 hour (AID 1224870). Also: nearly all actives have a fitted effect of over 50% in size. A digest of the protocol:
(§3)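 HepG2 cells (600/well) mixed with RealTime-Glo MT reagent, settled 5 h at 37 C/5% CO2 before compound addition. Nonlytic NanoLuc luminescence from viable-cell prosubstrate reduction read repeatedly during 40 h treatment at 37 C.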

Test [10] is described as follows: A CellTox Green Cytotoxicity Assay to monitor cytotoxicity in HEK293 cells - 40 hour (AID 1224871). Also: nearly all actives have a fitted effect of over 45% in size. Also: potency is read from the fitted curve at half-maximal effect. A digest of the protocol:
as §2

Test [11] in a line: A CellTox Green Cytotoxicity Assay to monitor cytotoxicity in HEK293 cells - 24 hour (AID 1224875). Also: nearly all actives have a fitted effect of over 45% in size. Also: potency is read from the fitted curve at half-maximal effect. A digest of the protocol: as §2
Test [12] in a line: A CellTox Green Cytotoxicity Assay to monitor cytotoxicity in HepG2 cells - 16 hour (AID 1224876). Also: nearly all actives have a fitted effect of over 45% in size. Also: potency is read from the fitted curve at half-maximal effect. A digest of the protocol:
(§4)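 Continuous culture of HepG2 cells with a membrane-impermeant DNA dye; rising fluorescence marks dead cells. Compound exposure lasted up to 40 h at 37 C, with reads every 8 h from 0 h.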

Test [13] in a line: qHTS RealTime-Glo MT Cell Viability Assay in HepG2 cells - 32 hour (AID 1224877). Also: nearly all actives have a fitted effect of over 55% in size. A digest of the protocol:
as §1

Test [14] is described as follows: A CellTox Green Cytotoxicity Assay to monitor cytotoxicity in HepG2 cells - 24 hour (AID 1224878). Also: nearly all actives have a fitted effect of over 45% in size. Also: potency is read from the fitted curve at half-maximal effect. A digest of the protocol: as §4
A short description of test [15]: A CellTox Green Cytotoxicity Assay to monitor cytotoxicity in HepG2 cells - 40 hour (AID 1224879). Also: nearly all actives have a fitted effect of over 40% in size. Also: potency is read from the fitted curve at half-maximal effect. A digest of the protocol: as §4
The nature of test [16]: qHTS RealTime-Glo MT Cell Viability Assay in HEK293 cells - 32 hour (AID 1224868). A digest of the protocol:
(§5)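 Tox21 10K qHTS, HEK293, 600 cells/well, RealTime-Glo reagent co-dispensed with cells; 5 h preincubation, compound by pintool, 37 C, luminescence at 0–40 h.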

Test [17] in a line: qHTS RealTime-Glo MT Cell Viability Assay in HEK293 cells - 16 hour (AID 1224872). A digest of the protocol:
as §5

Test [18] can be described thus: qHTS RealTime-Glo MT Cell Viability Assay in HepG2 cells - 8 hour (AID 1224873). Also: nearly all actives have a fitted effect of over 55% in size. A digest of the protocol: as §3
The nature of test [19]: qHTS RealTime-Glo MT Cell Viability Assay in HEK293 cells - 40 hour (AID 1224874). Also: nearly all actives have a fitted effect of over 50% in size. Conditions: RealTime-Glo luminescence; max response: stronger effect = lower value. A digest of the protocol:
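qHTS format; HEK293 cells with NanoLuc/prosubstrate reagent, 37 C/5% CO2 for 5 h pre-dosing; compounds 23 nL in DMSO; luminescence at each time point reflects viable cells.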

A short description of test [20]: qHTS assay to identify small molecule agonists of the hypoxia (HIF-1) signaling pathway - cell viability counter screen (AID 1224844; calls by dose curve; also: nearly all actives have a fitted effect of over 50% in size). A digest of the protocol: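 Luminescent ATP content (CellTiter-Glo, 30 min, room temperature) served as the viability measure in HRE-bla ME-180 cells exposed to compounds for 17 hrs in low-serum medium (0.5% dialyzed FBS).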

This is an account of results in PubChem BioAssay (Tox21).

“And” between values parts separate entries of the source, which are not always exact repeats. Equal entries are not always repeated. Inconclusive results are not listed. The source holds several records for some structures; these can differ, active in one and inactive in another. The source made the active and inactive calls. Unless noted, calls follow the shape of the dose curve; as a rule, active = well fitted curve in the direction sought with a large enough effect in the repeat runs; inconclusive = weak or mixed curves; inactive = no such curve, though single readings can be large; an effect the other way counts as inactive or inconclusive.
% is scaled to controls: 0 for no effect and ±100 for the full control effect.

For `Nc1ccc(Cl)cc1N`, the Potency result in test [1], in [2], in [4], in test [5], in [7] and in test [9] was “inactive” each time. Besides, the Potency result in test [13] is “inactive”. The compound was classed as inactive in [3]. Also, the Potency was 8.31 µM [activator] (active) in [6]; 40 µM (active) in test [8]; 21.9 µM (active) in test [10]; 24.5 µM (active) in [11]; “inactive and 40.4 µM (active)” in test [12]; “inactive and 21.9 µM (active)” in [14]. Also, the Potency in test [15] was 10.2 µM (active) and 21.9 µM (active). Moreover, the activity change, positive = activation in test [6] is 19.2% (active).

For `N#Cc1cc(Br)c(O)c(Br)c1`, the Potency result in test [1], in [2], in test [7], in [16], in test [8] and in [9] was “inactive” each time. For the same compound, the Potency entry in test [10], in test [17], in test [18], in test [11], in test [12] and in test [13] was “inactive” throughout. Moreover, the Potency result in [14] and in [15] was “inactive” each time. Also, the compound was called inactive in test [3]. For the same compound, the Potency in [5] was 48.5 µM (active) and 37.1 µM (active). In addition, the activity change, positive = activation in test [6] is -51.5% (inactive) and -34.9% (inactive). In addition, the max response in [19] is -28.3% (inactive) and -19.4% (inactive).

As for `CC1(C)C(C=C(Cl)Cl)C1C(=O)OC(C#N)c1cccc(Oc2ccccc2)c1` (configuration not stated), the Potency entry in test [1], in test [20], in test [4], in test [7], in test [16] and in test [8] was “inactive” each time. The Potency result in test [9], in [17], in test [18], in test [11], in test [12] and in test [13] was “inactive” throughout. Further, the Potency entry in test [14] and in [15] was “inactive” in each case. For the same compound, in test [3], the call was inactive. Moreover, the max response in test [19] is -14.9% (inactive) and 6.86% (inactive).

Regarding `CCN(CC)C(=O)/C(Cl)=C(\C)OP(=O)(OC)OC`, the Potency result in [1], in test [2], in test [4], in test [7], in test [16] and in test [8] was “inactive” in each case. Further, the Potency entry in test [9], in test [17], in [11], in test [12], in test [13] and in test [14] was “inactive” each time. Also, in [15], the Potency result was “inactive”. Further, the outcome in test [3] was inactive.

With `CC(O)CCO` (configuration not stated), the Potency entry in test [1], in test [2], in test [4], in test [7], in test [16] and in [8] was “inactive” in each case. Besides, the Potency entry in test [9], in [17], in test [18], in test [11], in test [12] and in test [13] was “inactive” each time. For the same compound, the Potency result in test [14] and in test [15] was “inactive” in each case. Besides, the result in test [3] was inactive. The max response in test [19] is -0.607% (inactive) and 26.7% (inactive).

For `CC(C)(OOC(C)(C)c1ccccc1)c1ccccc1`, the Potency result in [1], in [20], in [5], in [7], in test [16] and in [8] was “inactive” in each case. Further, the Potency entry in [9], in test [17], in [18], in [12], in [13] and in test [14] was “inactive” in each case. Besides, in [15], the Potency result was “inactive”. For the same compound, the result in test [3] was inactive. The activity change, positive = activation in test [6] was 7.35% (inactive) and 4.9% (inactive). Further, the Potency was 24.2 µM (active) and 49 µM (active) in test [10]; 48.3 µM (active) and 49 µM (active) in test [11].
